Bioassay records as filed in PubChem BioAssay.
AmpC inh detg = qHTS Inhibitors of AmpC Beta-Lactamase (assay with detergent). P00811. AmpC hydrolysis of nitrocefin, absorbance 480 nm, 0.01% Triton. Potency, µM (titrated, usually from 114 µM), inactives show at the top dose activity change, negative = inhibition, actives largely listed as inhibitors. 370,000 tested, 0.041% active;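 note: 0% = no-compound wells and -100% = no-enzyme wells; nearly all actives have a fitted effect of over 25% in size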
Target sequence (P00811 whole entry, looked up): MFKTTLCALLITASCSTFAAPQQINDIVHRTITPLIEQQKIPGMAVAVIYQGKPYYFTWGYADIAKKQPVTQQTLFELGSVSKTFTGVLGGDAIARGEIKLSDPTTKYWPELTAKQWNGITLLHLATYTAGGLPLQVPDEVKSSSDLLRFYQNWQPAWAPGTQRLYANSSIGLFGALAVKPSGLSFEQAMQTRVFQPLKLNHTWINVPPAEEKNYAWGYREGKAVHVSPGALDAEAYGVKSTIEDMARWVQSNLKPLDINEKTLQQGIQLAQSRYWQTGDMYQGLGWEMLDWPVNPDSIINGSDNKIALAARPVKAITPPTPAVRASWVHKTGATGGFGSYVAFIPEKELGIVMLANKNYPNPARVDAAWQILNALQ
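AmpC (5.3 nM in the dispensed reagent) in 20 mM phosphate pH 7.0 with 0.01% (detergent screen) or 0.0001% Triton X-100 was preincubated with compounds for 15 min at room temperature. Nitrocefin was then added from an 800 uM solution, and hydrolysis was followed at 480 nm.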
Pf growth 96h = Primary qHTS for delayed death inhibitors of the malarial parasite plastid, 96 hour incubation | P. falciparum luciferase reporter growth, 96 h | Potency, µM (highest dose often 28.7 µM), for inactives: at the highest dose activity change, negative = inhibition, most hits filed as inhibitors | 320,000 tested, 6.9% active | AID 504834, 2011
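Cell-based qHTS: luciferase-tagged P. falciparum in erythrocytes (2% hematocrit, 0.05% parasitemia final) incubated with compounds for 96 hours, 37 C, 5% CO2; luciferase detection reagent then added and luminescence measured.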
AMA1 RON2 block = qHTS for Inhibitors of AMA1-RON; Towards Development of Antimalarial Drug Lead: Primary Screen | AlphaScreen AMA1-biotinylated RON2 peptide binding | Potency, µM (series often up to 58.2 µM), for the others: at the highest dose activity change, negative = inhibition, actives largely listed as inhibitors | 360,000 tested, 0.2% active;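 note: 0% = vehicle wells and -100% = peptide control; nearly all actives have a fitted effect of over 45% in size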
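AMA1 (3D7) with his tag at 25 nM final met compounds first, then biotinylated RON2 peptide at 25 nM; detection used donor plus acceptor beads, 10 µg/mL apiece, read by AlphaScreen after 30 min at room temperature.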
Pf growth 48h = Primary qHTS for delayed death inhibitors of the malarial parasite plastid, 48 hour incubation; P. falciparum luciferase growth in erythrocytes, 48 h; Potency, µM (top dose mostly 28.7 µM), for the others: at the highest dose activity change, negative = inhibition, usual class: inhibitors; 310,000 tested, 5.9% active; AID 504832, 2011
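Luminescence readout; reporter = integrated firefly luciferase in P. falciparum. RBC culture at 2% hematocrit, 0.1% parasitemia final, 37 C/5% CO2; decreased signal taken as growth inhibition.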
HCV inhibitor = qHTS Assay for Inhibitors of Hepatitis C Virus (HCV); 340,000 tested, 3.4% active; Potency, µM (titrated, usually from 41.8 µM), inactives show top-dose activity change, negative = inhibition, most hits filed as inhibitors; AID 651820, 2012; Huh7.5.1 HCVcc-Cre infection, luciferase reporter, 44 h
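Antiviral activity was scored by luciferase reporter output from cells infected with HCVcc-Cre (~0.5 moi) in presence of compound, 44 h infection period, cells seeded 1,000/well 4 h prior.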
AmpC no deterg = qHTS Inhibitors of AmpC Beta-Lactamase (assay without detergent) | P00811 | AmpC nitrocefin hydrolysis, absorbance 480 nm, 0.0001% Triton | Potency, µM (top dose mostly 57.1 µM), without a hit: at the top dose activity change, negative = inhibition, actives largely listed as inhibitors | 330,000 tested, 0.52% active;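 note: plate controls were no compound for no effect and no enzyme for full effect; nearly all actives have a fitted effect of over 20% in size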
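AmpC (5.3 nM in the dispensed reagent) in 20 mM phosphate pH 7.0 with 0.01% (detergent screen) or 0.0001% Triton X-100 was preincubated with compounds for 15 min at room temperature. Nitrocefin was then added from an 800 uM solution, and hydrolysis was followed at 480 nm.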
* marks the source's active call; other numbers are inactive results; ? = inconclusive; nt = no result shown; [ ] = dose if it differs, or a comment. Only some compounds are listed: those with a hit (about 11% of all), similar ones and a draw of the others. Calls come from the whole dose curve; as a rule, active = well fitted curve in the direction sought with a large enough effect; inconclusive = small, poorly fitted or top-dose-only effect, or another doubt; inactive = no such curve, though single readings can be large; an effect the other way counts as inactive or inconclusive. Unless noted, % is set by controls: 0 for no effect and ±100 for the full control effect; potency is the fitted concentration of half-maximal effect.

SMILES	AmpC inh detg	Pf growth 96h	AMA1 RON2 block	Pf growth 48h	HCV inhibitor	AmpC no deterg
COC(=O)CSc1nc(N)c2c3c(sc2n1)CCCC3	-12%	29%	2%	7%	0%	11%
CCCOCn1cc(F)c(=O)[nH]c1=O	2%	5.2µM*	1%	?	34%	-11%
COc1ccc(-c2cn3nc(N4CCCC(C(=O)Nc5ccccc5F)C4)sc3n2)cc1 (centres undefined)	9%	nt	nt	nt	nt	nt
Oc1ccc(-c2cn3ccccc3n2)cc1O	-14%	35%	22µM*	nt	?	-10%
CC(=O)c1ccc(NC(=O)CCc2c(C)nc3c(c2C)c(=O)n(C)c(=O)n3C)cc1	0%	nt	nt	nt	nt	nt
O=C(c1ccc2c(c1)N(Cc1ccc(F)cc1)C(=O)c1ccccc1S2(=O)=O)N1CCCCCC1	-10%	nt	nt	nt	nt	nt
CCN1CCN(c2ccc(NC(=O)CCc3c(C)nc4c(-c5ccc(F)cc5)c(C)nn4c3C)cc2)CC1	-1%	?	-23%	?	2.5µM*	44%
Cc1ccc(CNC(=O)C(CC(C)C)NS(=O)(=O)c2ccc3c(c2)oc(=O)n3C)cc1 (centres undefined)	15%	nt	nt	nt	nt	nt
CCC1CCCCN1CCCNC(=O)c1ccc2c(c1)N(Cc1cccc(Cl)c1)C(=O)c1ccccc1S2(=O)=O (centres undefined)	-2%	nt	nt	nt	nt	nt
COc1ccccc1Cn1ccn(CC(=O)Nc2c(C)cc(C)cc2C)c(=O)c1=O	15%	nt	nt	nt	nt	nt
Cc1cc(=O)n2nc(N3CCC(C(=O)NCc4ccccc4)CC3)sc2n1	2%	-13%	-8%	-13%	9%	61%
COc1ccccc1-c1cn(-c2ccccc2)c(=S)[nH]1	2%	?	56%	nt	-16%	-30%
CN(c1ccc(C(=O)Nc2ccc(Cl)cn2)cc1)S(=O)(=O)c1ccccc1	-6%	-27%	0%	-13%	11µM*	-30%
CC1(C)CC(NC(=O)CCc2nnc(CCCCc3ccccc3)o2)CCO1 (centres undefined)	2%	10µM*	4%	-20%	3%	86%
CC(=O)N(CCN(C(C)=O)c1ccccc1)c1ccccc1	-1%	nt	14%	-6%	7%	-9%
S=C(NCc1ccccc1)Nc1ccncc1	?	?	-6%	?	1.8µM*	-23%
CCCN(CCC)CCCNC(=O)c1nn(-c2cccc(OC)c2)c(=O)c2ccccc12	1%	12µM*	-4%	?	9%	2%
CCOc1ccc2oc(C(=O)N3CC(C)OC(C)C3)c(C)c2c1 (centres undefined)	1%	7.4µM*	0%	?	-9%	79%
O=C(Nc1cccc(-c2cccc(Cl)c2)c1)C1CCN(Cc2ccc(CO)o2)CC1	?	?	-9%	-17%	10µM*	139%
Cc1ccc(S(=O)(=O)Cn2nnnc2C(CC(C)C)N2CCN(c3ccccc3)CC2)cc1 (centres undefined)	2%	33%	-10%	7.4µM*	9%	-19%
COc1cccc(N2CCN(c3ccc4nnc(CCC(=O)O)n4n3)CC2)c1	2%	nt	nt	nt	nt	nt
N/C(=N/OC(=O)c1ccccc1Cl)c1ncc([N+](=O)[O-])s1	-2%	?	-29%	?	11µM*	-29%
CCOC(=O)c1cn(CC)c2ccc(Br)cc2c1=O	-12%	12µM*	-11%	5.2µM*	6%	-8%
CCCCN=C1NN=C(c2cc3ccccc3o2)CS1	-8%	13µM*	88%	?	1%	14µM*
COc1ccc2cc(CCNC(=O)C3CC3)c(=O)[nH]c2c1	5%	?	31%	?	-3%	-27%
SMILES	AmpC inh detg	Pf growth 96h	AMA1 RON2 block	Pf growth 48h	HCV inhibitor	AmpC no deterg
Cc1cc(C(=O)CSc2nc3ccc(Cl)cc3[nH]2)c(C)n1CC1CCCO1 (centres undefined)	?	?	-11%	nt	8.9µM*	-6%
O=C(Cn1cnc2ccc(Cl)cc2c1=O)NC1CCS(=O)(=O)C1 (centres undefined)	-12%	39%	-10%	1%	19%	-21%
N=c1c(C(=O)NCc2ccc(F)cc2)cc2c(=O)n3ccccc3nc2n1CCCN1CCOCC1	?	2.6µM*	6%	1.7µM*	-18%	6%
COc1ccc(Br)cc1CNC(=O)CN1CCSc2ccccc21	-5%	nt	nt	nt	nt	nt
COc1cccc(C2C(C(=O)Nc3ccccc3OC)=C(C)Nc3nc4ccccc4n32)c1 (centres undefined)	20%	nt	nt	nt	nt	nt
O=c1c2[nH]c3ccc(F)cc3c2ncn1CCCN1CCOCC1	-13%	?	-2%	3%	15%	0%
CCC(=O)Nc1cc(-c2cc3ccccc3oc2=O)ccc1OC	-14%	2.9µM*	1%	85%	?	1%
O=C(NCCCNCCCNC(=O)c1ccc(/C=N/O)nc1)c1ccc(/C=N/O)nc1	3%	2.6µM*	-44%	9.3µM*	14%	-7%
CCN(C(=O)C(=O)Nc1ccc2nc3n(c(=O)c2c1)CCCCC3)c1ccc(F)cc1	0%	nt	nt	nt	nt	nt
CCN(CC(=O)Nc1ccccc1C(F)(F)F)C(=O)c1ccc2[nH]c3c(c2c1)CC(C)CC3 (centres undefined)	2%	?	-26%	15µM*	?	18%
COC(=O)c1ccccc1NC(=O)c1ccc(-c2nc(COc3ccccc3)c(C)o2)cc1	-8%	nt	nt	nt	nt	nt
O=c1[nH]c2ccccc2n1CCCN1CCN(C(c2ccccc2)c2ccccc2)CC1	-10%	12µM*	nt	12µM*	3%[8.37 µM]	84%
COc1cc(/C=N/NC(=O)Cc2csc(N3CCOCC3)n2)cc(OC)c1O	0%	2%	-5%	49%	7%	-13%
CSc1nc(O)c(C(c2ccc(C)cc2)c2c(O)nc(SC)[nH]c2=O)c(=O)[nH]1	11%	8%	5%	-22%	6%	2%
CCN(CC)CCN1C(=O)c2oc3ccccc3c(=O)c2C1c1ccc(F)cc1 (centres undefined)	-1%	9.3µM*	1%	2.9µM*	18%	-30%
Cc1cccc(Cn2c(=O)n(-c3cc(C)cc(C)c3)c(=O)c3oc4ccccc4c32)c1	1%	nt	nt	nt	nt	nt
CC(OC(=O)c1ccc([N+](=O)[O-])s1)C(=O)NC1CCCCC1C (centres undefined)	-10%	?	-7%	13µM*	?	-15%
Cc1ccc(-c2c3c(nc4sc(C(N)=O)c(N)c24)CCCC3)o1	-2%	-11%	6%	-7%	-15%	7%
COc1ccc(-c2cnnc(N/N=C/c3ccc(C)o3)n2)cc1	-2%	4.1µM*	18%	?	15%	2%
CC(=O)c1ccc(NC(=O)COc2ccccc2-c2nc(-c3ccc(C)cc3)no2)cc1	-6%	nt	nt	nt	nt	nt
COC(=O)c1cc(NC(=O)c2cc3c(-c4ccccc4F)nn(C)c3s2)cc(C(=O)OC)c1	2%	nt	nt	nt	nt	nt
